# From the antibiotic and cytotoxicity screens of Wong et al. (2023)
# Out of some 39,000 compounds screened, about 3,300 (8.5%) were called active. Shown is part of a subset that was picked to be rich in actives.
# System: HepG2
# Assay: cytotoxicity call (relative viability < 0.9)
# Details: 10 µM
row,SMILES,cytotoxicity call
1,NS(=O)(=O)c1ccc(O)c([N+](=O)[O-])c1,inactive
2,C[C@@H]1CN([C@H](C)CO)C(=O)c2cc(NC(=O)CCC(F)(F)F)ccc2O[C@@H](C)CCCCO[C@@H]1CN(C)CC1CCCCC1,inactive
3,COc1ccc(S(=O)(=O)N(C)C[C@H]2Oc3ccc(NS(=O)(=O)c4ccc(F)cc4)cc3CC(=O)N([C@H](C)CO)C[C@@H]2C)cc1,inactive
4,C[C@@H]1CCCCO[C@H](CN(C)CC2CCCCC2)[C@H](C)CN([C@H](C)CO)C(=O)c2cc(NC(=O)Nc3ccc(F)cc3)ccc2O1,active
5,C[C@@H]1CN([C@H](C)CO)C(=O)c2cc(NC(=O)C3CCCCC3)ccc2O[C@H]1CN(C)Cc1ccc(Oc2ccccc2)cc1,inactive
6,C[C@@H]1CCCCO[C@H](CN(C)CC2CC2)[C@H](C)CN([C@@H](C)CO)C(=O)c2cc(NC(=O)Nc3ccc(C(F)(F)F)cc3)ccc2O1,active
7,C[C@@H]1CN([C@H](C)CO)C(=O)c2cccc(NC(=O)c3cnccn3)c2O[C@H]1CN(C)Cc1ccccc1,active
8,COc1cc2c3cc1Oc1cc(ccc1O)CC1c4c(cc(OC)c(O)c4Oc4ccc(cc4)CC3N(C)CC2)CC[N+]1(C)C.Cl.O.O.O.O.O.[Cl-] (centres undefined),inactive
9,Cc1coc2c1C(=O)C(=O)c1c-2ccc2c1CCCC2(C)C,active
10,C[C@@H]1CN([C@@H](C)CO)C(=O)c2cc(C#CC3(O)CCCC3)cnc2O[C@H]1CN(C)C(=O)Cc1ccncc1,inactive
11,Cc1ccc(S(=O)(=O)N2C[C@H](O)COC[C@H]3O[C@H](CC(=O)NCc4ccc5c(c4)OCO5)CC[C@@H]32)cc1,inactive
12,C=C(C)C1=NC(C)(C)C[C@H](C)O1,inactive
13,COc1ccc(NC(=O)N(C)C[C@@H]2Oc3ccc(NC(=O)CCN4CCOCC4)cc3C(=O)N([C@@H](C)CO)C[C@@H]2C)cc1,inactive
14,COc1ccc(NC(=O)Nc2ccc3c(c2)C(=O)N([C@H](C)CO)C[C@@H](C)[C@@H](CN(C)Cc2ccc4c(c2)OCO4)OCCCC[C@@H](C)O3)cc1,active
15,O=C(CCCCCNC(=O)OCc1ccc(CO[C@@H]2C[C@H](c3ccc(Br)cc3)C=C(C(=O)N3CCN(Cc4ccccc4)CC3)O2)cc1)NO,inactive
16,CC(C)(C)NCC(O)COc1ccccc1C1CCCC1.O=S(=O)(O)O (centres undefined),active
17,C[C@@H]1CN([C@@H](C)CO)C(=O)Cc2cc(NC(=O)C3CCCCC3)ccc2O[C@@H]1CN(C)Cc1ccc(-c2ccccc2)cc1,active
18,C[C@@H](O)c1cccc(C(F)(F)F)c1,inactive
19,C[C@@H]1CN([C@H](C)CO)C(=O)Cc2cc(NC(=O)C3CCCCC3)ccc2O[C@@H]1CN(C)Cc1ccc(Cl)c(Cl)c1,inactive
20,COc1ccc(NC(=O)Nc2ccc3c(c2)C(=O)N([C@@H](C)CO)C[C@H](C)[C@@H](CN(C)Cc2ccc(C(F)(F)F)cc2)OCCCC[C@H](C)O3)cc1,inactive
21,C[C@H]1CN([C@@H](C)CO)C(=O)c2cccc(NC(=O)CCCCCC(=O)Nc3ccccc3N)c2O[C@@H]1CN(C)C(=O)Nc1ccc(F)cc1,inactive
22,C[C@@H]1CN([C@@H](C)CO)C(=O)c2cc(NC(=O)CCC(F)(F)F)ccc2O[C@@H]1CN(C)C(=O)Nc1cccc2ccccc12,inactive
23,C[C@@H]1CN([C@@H](C)CO)C(=O)c2cccc(NC(=O)C3CCOCC3)c2O[C@@H]1CN(C)S(=O)(=O)c1ccc(F)cc1,inactive
24,C[C@@H]1CCCCO[C@@H](CN(C)Cc2ccc(C(F)(F)F)cc2)[C@@H](C)CN([C@H](C)CO)C(=O)c2cc(NC(=O)NC3CCCCC3)ccc2O1,inactive
25,C[C@H]1CN([C@@H](C)CO)C(=O)c2cccc(NC(=O)c3ccncc3)c2O[C@@H]1CN(C)S(=O)(=O)c1ccc(F)cc1,inactive

row,SMILES,cytotoxicity call
1,C[C@H](CO)N1C[C@H](C)[C@H](CN(C)Cc2ccc(Cl)c(Cl)c2)Oc2ccc(NS(=O)(=O)c3ccc(Cl)cc3)cc2C1=O,active
2,C[C@@H]1CCCCO[C@H](CN(C)Cc2ccc(Cl)c(Cl)c2)[C@H](C)CN([C@@H](C)CO)C(=O)c2cc(NC(=O)Nc3ccccc3)ccc2O1,active
3,CCCn1c(=O)c(C)cn2nc(N)nc12,inactive
4,COC(=O)c1ccc(Cn2cc(C(=O)NO)nn2)o1,inactive
5,C[C@H](CO)N1C[C@H](C)[C@@H](CN(C)S(=O)(=O)c2cn(C)cn2)Oc2ccc(NC(=O)Cn3cnnn3)cc2CC1=O,inactive
6,COc1ccc(NC(=O)Nc2ccc3c(c2)[C@H]2C[C@@H](CC(=O)N4CCN(C)CC4)O[C@H](CO)[C@H]2O3)cc1,inactive
7,C[C@H]1CN([C@@H](C)CO)C(=O)c2cccc(NC(=O)c3ccc(-c4nccs4)cc3)c2O[C@H]1CN(C)C(=O)Nc1ccc(C(F)(F)F)cc1,inactive
8,COCC(=O)N(C)C[C@@H]1Oc2cc(-c3ccc(C#N)cc3)ccc2S(=O)(=O)N([C@@H](C)CO)C[C@H]1C,inactive
9,COc1ccc(S(=O)(=O)N(C)C[C@@H]2OCCCC[C@H](C)Oc3ccc(NC(=O)Nc4c(C)noc4C)cc3C(=O)N([C@@H](C)CO)C[C@H]2C)cc1,inactive
10,C[C@@H]1CN([C@@H](C)CO)C(=O)c2cc(NC(=O)Cc3ccccc3)ccc2O[C@@H](C)CCCCO[C@H]1CN(C)Cc1ccncc1,inactive
11,O=C(C[C@H]1CC[C@@H]2[C@H](COC[C@H](O)CN2S(=O)(=O)c2ccccc2)O1)NCCN1CCCCC1,inactive
12,Cc1ccc(F)cc1NC(=O)CN,inactive
13,C[N+](C)(C)[C@@H]1[C@H]2OC[C@H](O)[C@H]2O[C@@H]1O,inactive
14,CC(C)NC(=O)N(C)C[C@H]1OCCCC[C@H](C)Oc2ccc(NS(=O)(=O)c3cn(C)cn3)cc2C(=O)N([C@@H](C)CO)C[C@@H]1C,inactive
15,C[C@H](CO)N1C[C@H](C)[C@@H](CN(C)C(=O)c2cnccn2)Oc2cc(C#CCC3CCCC3)ccc2S1(=O)=O,active
16,COc1ccc(NC(=O)N(C)C[C@@H]2OCCCC[C@@H](C)Oc3ccc(NC(=O)NC(C)C)cc3C(=O)N([C@H](C)CO)C[C@H]2C)cc1,inactive
17,C[C@@H]1CCCCO[C@@H](CN(C)Cc2ccc(C(F)(F)F)cc2)[C@H](C)CN([C@@H](C)CO)C(=O)c2cc(NS(=O)(=O)c3cccs3)ccc2O1,inactive
18,O=C(NCCNS(=O)(=O)c1cccc2nonc12)[C@H]1COc2ccccc2O1,inactive
19,COc1c(OCCCN2CCOCC2)ccc2c1N=C(NC(=O)c1cnc(N)nc1)N1CCN=C21,inactive
20,C[C@@H]1CN([C@H](C)CO)C(=O)c2cc(NC(=O)Nc3ccc(C(F)(F)F)cc3)ccc2O[C@@H](C)CCCCO[C@@H]1CN(C)S(=O)(=O)c1ccc(Cl)cc1,inactive
21,C[C@@H]1CCCCO[C@H](CN(C)S(=O)(=O)c2ccccc2)[C@@H](C)CN([C@H](C)CO)C(=O)c2cc(NC(=O)NC3CCCCC3)ccc2O1,inactive
22,C[C@H](CO)N1C[C@H](C)[C@@H](CN(C)C(=O)Nc2ccc3c(c2)OCO3)OCCCC[C@H](C)Oc2ccc(NS(=O)(=O)c3ccc(Cl)cc3)cc2C1=O,inactive
23,C[C@H](CO)N1C[C@H](C)[C@@H](CN(C)C(=O)Nc2ccc(F)cc2)Oc2ccc(NS(C)(=O)=O)cc2C1=O,inactive
24,CN1CCN(C(=O)C[C@H]2CC[C@H]3[C@@H](COC[C@H](O)CN3CC3CCCC3)O2)CC1,inactive
